In PubChem BioAssay AID1159580 (chemical genetic matrix, 2015):
Values joined by “and” are separate entries in the source; they are usually repeats but may differ in a detail not shown here. Identical values can stand only once. In all, about 5,500 compounds went through this assay and about 2,000 (36%) were called active. Roughly 18% stayed inconclusive and do not appear here. Cut-off read from the data, not from the text of the source: active = normalized growth mostly below about 0.91 (no sharp cut-off); inconclusive = no clear call, values can overlap the other calls; inactive = mostly above about 0.92. This is one part of the list.

Experiment: chemical genetic growth profiling, strain panel (AID 1159580);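 note: tested at 20 µM; growth read once vehicle control cultures reached saturation at 30 °C; 1 = growth at the plate median or of vehicle wells; lower values mean less growth of the strain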
Conditions: growth OD
[1] = S. cerevisiae deletion strains, locus YHR030C, strain SLT2, stronger effect = lower value
[2] = S. cerevisiae deletion strains, locus YHR079C, strain IRE1, stronger effect = lower value
[3] = S. cerevisiae deletion strains, locus YJL095W, strain BCK1, stronger effect = lower value
[4] = S. cerevisiae deletion strains, locus YJR066W, strain TOR1, stronger effect = lower value
[5] = S. cerevisiae deletion strains, locus YLR113W, strain HOG1, stronger effect = lower value
[6] = S. cerevisiae deletion strains, locus YNL183C, strain NPR1, stronger effect = lower value
[7] = S. cerevisiae deletion strains, locus YOR231W, strain MKK1, stronger effect = lower value
[8] = S. cerevisiae deletion strains, locus YPL256C, strain CLN2, stronger effect = lower value

Measured: normalized growth

NC(N)=NC(N)=NCCc1ccccc1
inactive: [1] 0.956 | [2] 0.96 | [3] 0.961 | [4] 0.953 | [5] 0.965 | [6] 0.916 | [7] 0.975 | [8] 0.934

CC(C)N=C(N)N=C(N)Nc1ccc(Cl)cc1
inactive: S. cerevisiae deletion strains, locus YAL013W, strain DEP1, stronger effect = lower value 1.02 | S. cerevisiae deletion strains, locus YBR021W, strain FUR4, stronger effect = lower value 1.02 | S. cerevisiae deletion strains, locus YBR229C, strain ROT2, stronger effect = lower value 1.01 | S. cerevisiae deletion strains, locus YCL029C, strain bik1, stronger effect = lower value 1.02 | S. cerevisiae deletion strains, locus YDL035C, strain GPR1, stronger effect = lower value 1.01 | S. cerevisiae deletion strains, locus YDL074C, strain BRE1, stronger effect = lower value 1.02 | S. cerevisiae deletion strains, locus YDL101C, strain DUN1, stronger effect = lower value 1.01 | S. cerevisiae deletion strains, locus YDL134C, strain PPH21, stronger effect = lower value 1.01 | S. cerevisiae deletion strains, locus YDL185W, strain tfp1, stronger effect = lower value 1.01 | S. cerevisiae deletion strains, locus YDL192W, strain arf1, stronger effect = lower value 1.01 | S. cerevisiae deletion strains, locus YDR101C, strain arx1, stronger effect = lower value 1.01 | S. cerevisiae deletion strains, locus YDR150W, strain NUM1, stronger effect = lower value 1.02 | S. cerevisiae deletion strains, locus YDR162C, strain NBP2, stronger effect = lower value 1.01 | S. cerevisiae deletion strains, locus YDR318W, strain mcm21, stronger effect = lower value 1.02 | S. cerevisiae deletion strains, locus YDR388W, stronger effect = lower value 1.02 | S. cerevisiae deletion strains, locus YDR502C, strain sam2, stronger effect = lower value 1.01 | S. cerevisiae deletion strains, locus YEL061C, strain CIN8, stronger effect = lower value 1 | S. cerevisiae deletion strains, locus YER110C, stronger effect = lower value 1.02 | S. cerevisiae deletion strains, locus YER155C, strain BEM2, stronger effect = lower value 1.01 | S. cerevisiae deletion strains, locus YER167W, strain BCK2, stronger effect = lower value 1.02 | S. cerevisiae deletion strains, locus YGL078C, strain dbp3, stronger effect = lower value 1.01 | S. cerevisiae deletion strains, locus YGL086W, strain mad1, stronger effect = lower value 1.01 | S. cerevisiae deletion strains, locus YGL248W, strain PDE1, stronger effect = lower value 1.02 | S. cerevisiae deletion strains, locus YGR078C, strain PAC10, stronger effect = lower value 1.01 | S. cerevisiae deletion strains, locus YGR135W, strain pre9, stronger effect = lower value 1 | S. cerevisiae deletion strains, locus YGR229C, strain SMI1, stronger effect = lower value 1.01 | S. cerevisiae deletion strains, locus YGR252W, strain gcn5, stronger effect = lower value 0.986 | [1] 1.01 and 1.03 | S. cerevisiae deletion strains, locus YHR079C, strain IRE1 (second series), stronger effect = lower value 1.02 | [2] 1 | S. cerevisiae deletion strains, locus YHR094C, strain hxt1, stronger effect = lower value 1.01 | S. cerevisiae deletion strains, locus YHR129C, strain ARP1, stronger effect = lower value 1 | S. cerevisiae deletion strains, locus YHR200W, strain rpn10, stronger effect = lower value 1.02 | S. cerevisiae deletion strains, locus YIL066C, strain RNR3, stronger effect = lower value 1.01 | S. cerevisiae deletion strains, locus YIL073C, strain SPO22, stronger effect = lower value 1.07 | S. cerevisiae deletion strains, locus YIL125W, strain kgd1, stronger effect = lower value 1.01 | S. cerevisiae deletion strains, locus YIR030C, strain dcg1, stronger effect = lower value 1.02 | [3] 1.02 and 0.993 | S. cerevisiae deletion strains, locus YJL134W, strain LCB3, stronger effect = lower value 1.01 | S. cerevisiae deletion strains, locus YJL168C, strain set2, stronger effect = lower value 1.02 | S. cerevisiae deletion strains, locus YJL187C, strain SWE1 (second series), stronger effect = lower value 1.01 | S. cerevisiae deletion strains, locus YJR043C, strain POL32, stronger effect = lower value 1.02 | [4] 0.987 | S. cerevisiae deletion strains, locus YJR075W, strain HOC1, stronger effect = lower value 1.02 | S. cerevisiae deletion strains, locus YKL009W, strain mrt4, stronger effect = lower value 1.01 | S. cerevisiae deletion strains, locus YKL068W, stronger effect = lower value 1.01 | S. cerevisiae deletion strains, locus YKL085W, strain MDH1 (second series), stronger effect = lower value 1.02 | S. cerevisiae deletion strains, locus YKL085W, strain MDH1, stronger effect = lower value 1.02 | S. cerevisiae deletion strains, locus YKL190W, strain CNB1, stronger effect = lower value 1.01 | S. cerevisiae deletion strains, locus YKR001C, strain vps1, stronger effect = lower value 1.02 | S. cerevisiae deletion strains, locus YLR039C, strain RIC1, stronger effect = lower value 1.05 | S. cerevisiae deletion strains, locus YLR058C, strain SHM2, stronger effect = lower value 1.02 | S. cerevisiae deletion strains, locus YLR102C, strain apc9, stronger effect = lower value 1.02 | [5] 0.951 | S. cerevisiae deletion strains, locus YLR262C, strain YPT6, stronger effect = lower value 1.04 | S. cerevisiae deletion strains, locus YLR268W, strain sec22, stronger effect = lower value 1.03 | S. cerevisiae deletion strains, locus YLR330W, strain CHS5, stronger effect = lower value 1.01 | S. cerevisiae deletion strains, locus YLR342W, strain FKS1 (second series), stronger effect = lower value 1.02 | S. cerevisiae deletion strains, locus YLR371W, strain rom2, stronger effect = lower value 1.03 | S. cerevisiae deletion strains, locus YLR418C, strain cdc73, stronger effect = lower value 1.02 | S. cerevisiae deletion strains, locus YML016C, strain PPZ1, stronger effect = lower value 1.01 | S. cerevisiae deletion strains, locus YML032C, strain rad52, stronger effect = lower value 1.02 | S. cerevisiae deletion strains, locus YML124C, strain tub3, stronger effect = lower value 1.01 | S. cerevisiae deletion strains, locus YMR078C, strain ctf18, stronger effect = lower value 1.02 | S. cerevisiae deletion strains, locus YMR223W, strain ubp8, stronger effect = lower value 1.01 | S. cerevisiae deletion strains, locus YMR263W, strain SAP30, stronger effect = lower value 1.01 | S. cerevisiae deletion strains, locus YMR307W, strain GAS1, stronger effect = lower value 1.04 | S. cerevisiae deletion strains, locus YNL067W, strain RPL9B, stronger effect = lower value 1.01 | S. cerevisiae deletion strains, locus YNL128W, strain TEP1, stronger effect = lower value 1.01 | S. cerevisiae deletion strains, locus YNL153C, strain GIM3, stronger effect = lower value 1.01 | [6] 0.968 | S. cerevisiae deletion strains, locus YNL233W, strain BNI4, stronger effect = lower value 1.01 | S. cerevisiae deletion strains, locus YNL250W, strain rad50, stronger effect = lower value 1.01 | S. cerevisiae deletion strains, locus YNL271C, strain bni1, stronger effect = lower value 1.01 | S. cerevisiae deletion strains, locus YNL298W, strain CLA4, stronger effect = lower value 1.01 | S. cerevisiae deletion strains, locus YNL307C, strain MCK1, stronger effect = lower value 1.02 | S. cerevisiae deletion strains, locus YNL322C, strain KRE1, stronger effect = lower value 1.01 | S. cerevisiae deletion strains, locus YNR052C, strain pop2, stronger effect = lower value 1.01 | S. cerevisiae deletion strains, locus YOL006C, strain TOP1, stronger effect = lower value 1.02 | S. cerevisiae deletion strains, locus YOL012C, strain htz1 1.92 | S. cerevisiae deletion strains, locus YOL147C, strain pex11, stronger effect = lower value 1.01 | S. cerevisiae deletion strains, locus YOR061W, strain CKA2, stronger effect = lower value 1.01 | S. cerevisiae deletion strains, locus YOR069W, strain VPS5, stronger effect = lower value 1.01 | S. cerevisiae deletion strains, locus YOR136W, strain idh2, stronger effect = lower value 1.02 | S. cerevisiae deletion strains, locus YOR144C, strain elg1, stronger effect = lower value 1.02 | S. cerevisiae deletion strains, locus YOR184W, strain ser1, stronger effect = lower value 1.01 | [7] 1.01 | S. cerevisiae deletion strains, locus YOR316C, strain cot1, stronger effect = lower value 1.02 | S. cerevisiae deletion strains, locus YPL055C, strain LGE1, stronger effect = lower value 1.03 | S. cerevisiae deletion strains, locus YPL241C, strain CIN2, stronger effect = lower value 1.01 | [8] 1.04 | S. cerevisiae deletion strains, locus YPR119W, strain clb2, stronger effect = lower value 1.01 | S. cerevisiae deletion strains, locus YPR141C, strain kar3, stronger effect = lower value 1.02 | S. cerevisiae deletion strains, locus YPR163C, strain tif3, stronger effect = lower value 1.02 | S. cerevisiae deletion strains, locus YPR167C, strain met16, stronger effect = lower value 1.02 | S. cerevisiae deletion strains, strain wtn01, stronger effect = lower value 1.01 | S. cerevisiae strains, strain wild type, stronger effect = lower value 1.01
